Our source for the growth values is PubChem BioAssay (NCI).

Test systems include NCI-H23 lung; NCI-H226 lung; NCI-H322M lung; HOP-62 NSCLC; NCI-H460 lung; HOP-92 NSCLC; NCI-H522 lung; A549/ATCC NSCLC; 786-0 renal; COLO 205 colon; DU-145 prostate; K-562 leukemia; MALME-3M melanoma; RXF 393 renal; SF-268 CNS; SF-295 CNS; SF-539 CNS; UACC-257 melanoma; M14 melanoma; MDA-MB-231 breast.
What all share (test): NCI-60 one-dose screen, 48 h (100 = growth as untreated, 0 = no growth, -100 = all killed)
Common to all, as to conditions: 10 µM unless noted

About 83,000 compounds went through this panel and 20% of them were active in at least one assay; those are over-represented in the sample as a whole.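 A percent growth of 40 corresponds to 60% growth inhibition; 0 means no net growth; -100 means all cells died. Active threshold: below 10.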 Values without a mark were called inactive. Calls of active or inactive are those of the source.

On to `COc1ccc2c(c1)C(C)Cc1c(ncnc1-n1c(C)nc3ccccc31)N2C` (stereo not drawn), for which the growth is 30.2% with NCI-H23 lung; 63.7% in the assay with NCI-H226 lung; 39.5% in the assay on NCI-H322M lung; 33.6% in the assay on HOP-62 NSCLC; 7.77% (active) in the assay on NCI-H460 lung; -4.69% (active) in the assay with HOP-92 NSCLC. Further, the growth was 20.9% with NCI-H522 lung; 35.2% in the assay on A549/ATCC NSCLC; 29.2% in the assay on 786-0 renal; -11.3% (active) with COLO 205 colon; 24.2% in the assay with DU-145 prostate; 11% in the assay on K-562 leukemia. Besides, the growth in the assay on MALME-3M melanoma is 58.1%; in the assay on RXF 393 renal it was 14.2%; in the assay on SF-268 CNS it was 42.5%; in the assay on SF-295 CNS, 6.04% (active); in the assay on SF-539 CNS it was 5.97% (active); in the assay on UACC-257 melanoma it was 68.3%. Further, the growth in the assay on M14 melanoma is 14.5%.
On to `O=C(Nc1c2ccccc2nc2ccccc12)c1ccccc1CN1C(=O)c2ccccc2C1=O`, for which the growth in the assay on NCI-H23 lung is 28.6%; with NCI-H226 lung it was 40.2%; in the assay with NCI-H322M lung, 21%; with HOP-62 NSCLC it was 37.4%; in the assay on NCI-H460 lung, 3.79% (active); with HOP-92 NSCLC, 38.5%. In addition, the growth in the assay with NCI-H522 lung was 23.7%; with A549/ATCC NSCLC, 18.8%; in the assay with 786-0 renal, 38.9%; in the assay on COLO 205 colon, 9.84% (active); with DU-145 prostate it was 27.3%; in the assay on K-562 leukemia, 22.8%. Also, the growth is 31.2% in the assay with MALME-3M melanoma; 34.3% in the assay with MDA-MB-231 breast; 43.9% with RXF 393 renal; 34.3% with SF-268 CNS; 31.7% with SF-295 CNS; 21.6% with SF-539 CNS. Further, the growth with UACC-257 melanoma is 38.5%; with M14 melanoma, 21%.
With `CC(C)C(=O)Nc1ccc(-c2nc(-c3cccc(OCCN4CCOCC4)c3)c(-c3ccnc(Br)c3)[nH]2)cc1`, the growth was 55.6% with NCI-H23 lung; 76.4% in the assay with NCI-H226 lung; 67.8% in the assay with NCI-H322M lung; 55.2% with HOP-62 NSCLC; 63.6% in the assay with NCI-H460 lung; 61.3% in the assay on HOP-92 NSCLC. Also, the growth with NCI-H522 lung is 68.7%; in the assay on A549/ATCC NSCLC, 63%; with 786-0 renal, -19.3% (active); in the assay with COLO 205 colon it was 43.3%; in the assay on DU-145 prostate, 71.5%; in the assay on K-562 leukemia, 2.82% (active). The growth is 33.6% with MALME-3M melanoma; 57.6% in the assay with MDA-MB-231 breast; -35.3% (active) in the assay with RXF 393 renal; 60.3% with SF-268 CNS; -57.7% (active) in the assay with SF-295 CNS; 24.3% with SF-539 CNS. Further, the figures for the growth in the assay with UACC-257 melanoma and in the assay on M14 melanoma were 56.6% and 59.7%, respectively.
Consider `N#C/C(=C\c1ccc(F)cc1)n1nc2cccc(F)c2n1`, for which the growth with NCI-H23 lung was 56.7%; in the assay on NCI-H226 lung it was 97.6%; in the assay on NCI-H322M lung, 76.2%; in the assay on HOP-62 NSCLC, 76.3%; with NCI-H460 lung, 39.2%; in the assay on HOP-92 NSCLC it was 6.85% (active). For the same compound, the growth in the assay with NCI-H522 lung was 8.28% (active); with A549/ATCC NSCLC, 78.7%; in the assay with 786-0 renal it was 67.3%; with COLO 205 colon, 67.1%; in the assay on DU-145 prostate, 37.6%; in the assay with K-562 leukemia it was 13.3%. Moreover, the growth is 52.9% in the assay with MALME-3M melanoma; 49% in the assay with MDA-MB-231 breast; 12.8% with RXF 393 renal; 71.4% with SF-268 CNS; 76.1% in the assay on SF-295 CNS; 7.78% (active) with SF-539 CNS. In addition, the growth in the assay on UACC-257 melanoma is 61%; in the assay with M14 melanoma it was 25.8%.
Regarding `COc1cc(/C=C/c2c(C(C)=O)c(C)nc3ccccc23)cc(OC)c1OC`, the growth with NCI-H23 lung is 52.8%; in the assay on NCI-H226 lung, 52.4%; in the assay with NCI-H322M lung it was 51.3%; in the assay on HOP-62 NSCLC, 42.4%; with NCI-H460 lung, 15%; with HOP-92 NSCLC, 47.8%. Also, the growth in the assay on NCI-H522 lung is 24.6%; with A549/ATCC NSCLC, 53.4%; in the assay with 786-0 renal, 42.4%; with COLO 205 colon, 19%; in the assay with DU-145 prostate, 42.1%; in the assay on K-562 leukemia it was 13.8%. Further, the growth is 52.5% with MALME-3M melanoma; 43.1% in the assay on MDA-MB-231 breast; 10.8% in the assay with RXF 393 renal; 49.3% in the assay on SF-268 CNS; 20.1% in the assay on SF-295 CNS; 7.46% (active) with SF-539 CNS. Further, the growth with UACC-257 melanoma was 59.6%; in the assay with M14 melanoma, 25.9%.
Consider `O=C(O)CCC/C=C\C[C@H]1C=CC(=O)/C1=C/C[C@@H](O)CCc1cccc(C(F)(F)F)c1`, for which the growth in the assay on NCI-H23 lung was -22.1% (active); in the assay on NCI-H226 lung it was -39.5% (active); with NCI-H322M lung, 11.3%; with HOP-62 NSCLC it was -31.9% (active); with NCI-H460 lung, -65.1% (active); with HOP-92 NSCLC, -20.6% (active). For the same compound, the growth in the assay on NCI-H522 lung is -62.7% (active); with A549/ATCC NSCLC it was -7.82% (active); in the assay with 786-0 renal, -31.3% (active); with COLO 205 colon, -38.1% (active); with DU-145 prostate, 13.6%; with K-562 leukemia, 3.71% (active). Also, the growth with MALME-3M melanoma was 79.1%; with RXF 393 renal, -65.7% (active); with SF-268 CNS, 3.06% (active); in the assay on SF-295 CNS, -40.4% (active); in the assay on SF-539 CNS, -1.94% (active); in the assay on UACC-257 melanoma, -5.2% (active). Besides, the growth in the assay with M14 melanoma was -16.2% (active).
For `Cn1cc(-c2ccc3cc(-c4ccc(CC(=O)Nc5cc(C(C)(C)C)nn5C)cc4)cnc3c2)cn1`, the growth is 5.37% (active) with NCI-H23 lung; -17% (active) in the assay with NCI-H226 lung; 21.4% with NCI-H322M lung; 15.9% with HOP-62 NSCLC; 9.41% (active) in the assay with NCI-H460 lung; 21.1% in the assay on HOP-92 NSCLC. The growth with NCI-H522 lung is 10.8%; with A549/ATCC NSCLC, 17.1%; with 786-0 renal it was 21.4%; in the assay on COLO 205 colon it was 16.2%; with DU-145 prostate it was 14.8%; in the assay on K-562 leukemia it was 13.8%. For the same compound, the growth in the assay with MALME-3M melanoma is -9.19% (active); with MDA-MB-231 breast it was -15% (active); in the assay on RXF 393 renal it was -18.6% (active); in the assay on SF-268 CNS it was 17.4%; in the assay with SF-295 CNS it was 16.7%; with SF-539 CNS it was 15.7%. Also, the growth in the assay on UACC-257 melanoma is 13.1%; with M14 melanoma, 11.1%.
Turning to `O=c1n(Cc2ccc3ccccc3c2)ccn1Cc1ccc2ccccc2c1`, the growth was 91% with NCI-H23 lung; 91.5% with NCI-H226 lung; 86.3% in the assay on NCI-H322M lung; 66% in the assay on HOP-62 NSCLC; 85.7% in the assay on NCI-H460 lung; 83.1% in the assay on HOP-92 NSCLC. The growth in the assay with NCI-H522 lung is 46.8%; in the assay with A549/ATCC NSCLC it was 82.9%; in the assay on 786-0 renal, 95.8%; in the assay on COLO 205 colon, 96.1%; in the assay with DU-145 prostate it was 100%; in the assay with K-562 leukemia, 106%. Also, the growth with MALME-3M melanoma was 91.8%; in the assay with MDA-MB-231 breast it was 91.4%; with RXF 393 renal, 96.4%; with SF-268 CNS, 84.7%; with SF-295 CNS, 94.5%; with SF-539 CNS, 87.7%. Moreover, the growth in the assay with UACC-257 melanoma is 101%; in the assay with M14 melanoma it was 93.3%.
